Bioassay records as filed in PubChem.
Pf Dd2 inh: qHTS Primary assay for Inhibitors of Plasmodium falciparum Dd2 growth in vitro. P. falciparum Dd2 growth, SYBR Green, 72 h. Potency, µM (titrated, usually from 28.9 µM), for the others: at the highest dose activity, negative = inhibition, hits mostly inhibitors. 4.3% of 120,000 active; active = well fitted inhibition curve with a large enough effect;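 note: plate controls were DMSO vehicle for no effect and reference drug for full effect; nearly all actives have a fitted effect of over 65% in size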
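Readout: SYBR Green fluorescence, 485 nm excitation, 535 nm emission, after ~16 h lysis at 37C. Before that, Dd2-infected red cells (2.5% hematocrit) grew 72 h with compound, 29 uM top final concentration.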
The depositor's hits bear a star; [ ] = dose if it differs, or a comment. The full list was thinned out, with hits kept by preference. Potency is the fitted concentration of half-maximal effect.

How did COc1ccc(-c2ccc3ncc(Nc4ccccc4C)n3n2)cn1 do in these assays?
Pf Dd2 inh: 5.62µM*

How did COc1ccc(Nc2cc(C(=O)NCc3ccccc3)c3ccccc3n2)c(OC)c1 do in these assays?
Pf Dd2 inh: -13.2%

What do the screens show for `O=C(O)CCC(=O)N1Cc2ccccc2CC2(CCCN(Cc3ccncc3)C2)C1` (stereo not drawn)?
Pf Dd2 inh: 0.2%

Results for CC1CN2CCCCC2CN1 (stereo not drawn) ?
Pf Dd2 inh: 9.6%[76.6 µM]

What do the screens show for `Cn1cc(C(=O)N2CCN(c3cccc(Cl)c3)CC2)c(=O)c2cc(S(=O)(=O)N3CCCC3)ccc21`?
Pf Dd2 inh: 10.9%

How did O=C(NCc1ccccc1)[C@@H]1Cc2nc[nH]c2CN1Cc1ccc(Cl)cc1 do in these assays?
Pf Dd2 inh: -9.0%[44.1 µM]

How did Clc1ccc(-c2nc(C3CC3)nc3c2CCN(Cc2ccccc2)CC3)cc1 do in these assays?
Pf Dd2 inh: inactive

What do the screens show for `COc1ccc(-c2ccc3c(c2)C(=O)N2CCN(C(=O)C4CCCCC4)C[C@@H]2C(=O)N3)cc1`?
Pf Dd2 inh: inactive

How did Cc1ccccc1CC(=O)N1CCN(C(=O)c2nnn3c2COC(c2ccc(Cl)cc2)C3)CC1 (stereo not drawn) do in these assays?
Pf Dd2 inh: -5.1%

What do the screens show for `CCc1cccc(NC(=O)c2ccc3c(c2)N(C)C2CCCN2C3=O)c1` (stereo not drawn)?
Pf Dd2 inh: -7.3%

How did CNC(=O)N1CCC(C2CCN(C(=O)c3cc(C)n(CCOC)c3C)C2)CC1 (stereo not drawn) do in these assays?
Pf Dd2 inh: -25.8%

How did CCOc1cc(C(=O)N2CCN(c3cc(-c4ccc(Cl)cc4)[nH]n3)CC2)cc(OCC)c1OCC do in these assays?
Pf Dd2 inh: -4.4%

What do the screens show for `Cc1nn(C)c(C)c1CCC(=O)N1CCN(c2ccc(C#N)cc2)C(=O)C1`?
Pf Dd2 inh: 5.0%

Results for Cc1n[nH]c(C)c1CN1CCC2(CC1)CN(Cc1ccccc1)CC2CO (stereo not drawn) ?
Pf Dd2 inh: -5.0%

Results for O=C1N(c2ccccc2)c2ccccc2C12CCN([S+](=O)([O-])c1ccccc1)C2 (stereo not drawn) ?
Pf Dd2 inh: 7.94µM*

How did CCOc1cc(C)c(CN2CCCC(O)(CN(C)C)C2)cc1C(C)C (stereo not drawn) do in these assays?
Pf Dd2 inh: 2.82µM*

What do the screens show for `COc1cccc(N2CC(C(=O)N3CCC(C(=O)NCc4cccc(Cl)c4)C3)NC2=O)c1` (stereo not drawn)?
Pf Dd2 inh: -22.6%

What do the screens show for `O=C(O)CCn1ncc2cc(OCC3CCN(C(=O)OC4CCCC4)CC3)ccc21`?
Pf Dd2 inh: -21.2%[44.1 µM]

How did CC(C)Cc1nnc(NC(=O)C[C@H]2NC(=O)c3ccccc3NC2=O)s1 do in these assays?
Pf Dd2 inh: -13.9%

What do the screens show for `CCOc1ccc(/C=C/c2nc3ccccc3n2S(=O)(=O)c2cccc(Cl)c2)cc1`?
Pf Dd2 inh: 3.55µM*

What do the screens show for `Cc1noc(-c2ccc(OC3CN(C(=O)NC4CCCC4)C3)cc2)n1`?
Pf Dd2 inh: 32.1%[5.79 µM]

What do the screens show for `CCOc1ccccc1CN1CCCC(c2nc(-c3cccnc3)no2)CCNC(=O)CC1` (stereo not drawn)?
Pf Dd2 inh: 3.98µM*

What do the screens show for `COc1ccc(NC2=C(c3ccc(C(F)(F)F)cc3)C(=O)c3ccccc32)cc1`?
Pf Dd2 inh: 0.447µM*

What do the screens show for `O=C(N[C@@H]1CN(Cc2ccc(Cl)c(F)c2)C[C@H]1CO)C1CCC1`?
Pf Dd2 inh: -27.0%

What do the screens show for `O=C(CN1C(=O)C2(SCC(=O)N2c2ccccc2)c2ccccc21)NCc1ccccc1` (stereo not drawn)?
Pf Dd2 inh: -13.7%

How did Cc1ccccc1Nc1c(-c2ccccc2O)nc2sccn12 do in these assays?
Pf Dd2 inh: inactive

How did O=C(NC1CCCCC1)[C@@H]1C[C@@H](O)CN1C1CCN(C(=O)c2ccc(Cn3ccnc3)o2)CC1 do in these assays?
Pf Dd2 inh: inactive

What do the screens show for `Cc1cc(F)ccc1OC1CN(C(=O)c2ccc3c(c2)OCO3)C1`?
Pf Dd2 inh: inactive

What do the screens show for `CC(C)c1ccc(CC(=O)N2CCCc3ncc(C(=O)Nc4ccccc4)cc32)cc1`?
Pf Dd2 inh: -8.2%[44.1 µM]

Results for CC(C)NC(=O)C1CCC(=O)N1C1CCN(C(=O)c2ccc(C(C)C)cc2)CC1 (stereo not drawn) ?
Pf Dd2 inh: -9.8%

What do the screens show for `COCCN1CCCCCC(O)c2cc(C(=O)NCc3ccccc3OC)ccc21` (stereo not drawn)?
Pf Dd2 inh: inactive

How did COC[C@H]1C[C@@H](NC(=O)c2ccc(C(F)(F)F)cc2)[C@H](O)[C@@H]1O do in these assays?
Pf Dd2 inh: -5.1%[44.1 µM]

How did Cc1cccc(C(=O)N2C(C(=O)NCc3ccco3)COC23CCN(C(=O)c2ccco2)CC3)c1 (stereo not drawn) do in these assays?
Pf Dd2 inh: -14.8%

How did COCc1nc(CCNC(=O)c2c3c(nc4ccccc24)CCCC3)no1 do in these assays?
Pf Dd2 inh: 33.7%

What do the screens show for `CCCCN(Cc1ccccc1)Cc1cn[nH]c1-c1ccc(OC)cc1OC`?
Pf Dd2 inh: 12.6µM*

What do the screens show for `Cc1c(F)cccc1NC(=O)N1C[C@@H](F)C[C@H]1C(=O)N1CCCCC1`?
Pf Dd2 inh: -12.4%

What do the screens show for `CC1Oc2ccc(NC(=O)c3ccc(Cl)cc3)cc2CN(C(C)C)C1=O` (stereo not drawn)?
Pf Dd2 inh: -4.6%

What do the screens show for `COc1ccc(NC(=O)CC2CCCCN(C)C2=O)cc1OC` (stereo not drawn)?
Pf Dd2 inh: -16.3%

How did CCc1ccccc1N1CC(c2nc3ccccc3n2CCCCOc2ccccc2OC)CC1=O (stereo not drawn) do in these assays?
Pf Dd2 inh: -10.7%

How did COCCNC(=O)c1nc(-c2ccc(OC)cc2)c2ccccn12 do in these assays?
Pf Dd2 inh: 5.9%

How did Cc1ccc(OCc2ccc(C(=O)N3C[C@H](C4CC4)[C@@H](N)C3)cc2)cc1 do in these assays?
Pf Dd2 inh: 10µM*

Results for Cc1nnc2n1CCC(NC(=O)Cc1cccs1)CC2 (stereo not drawn) ?
Pf Dd2 inh: 49.8%

How did Cc1ccc(Cl)cc1N1CCN(S(=O)(=O)c2ccc3[nH]c4c(c3c2)CCCC4)CC1 do in these assays?
Pf Dd2 inh: -24.7%

Results for CCc1cccc(NC(=O)Nc2csc3c2CCCC3)c1 ?
Pf Dd2 inh: 10µM*

Results for CCOc1ccc(C(=O)Nc2ccc3nc(N(CC)CC)cc(C)c3c2)cc1 ?
Pf Dd2 inh: -7.6%

What do the screens show for `Cc1ccccc1-c1nc2cnccn2c1NCCC(=O)N1CCC(C)CC1`?
Pf Dd2 inh: inactive

How did O=C(C1CCCC1)N1CC2(CCN(CC3CC3)C2)Cc2ccccc21 (stereo not drawn) do in these assays?
Pf Dd2 inh: 8.91µM*

How did COc1ccc(OCC(=O)N2CCN(CCc3ccncc3)CC2)cc1 do in these assays?
Pf Dd2 inh: 19.4%

Results for COc1ccc(OCC(=O)N2CCN(C(=O)c3cccc(OC)c3OC)CC2)cc1 ?
Pf Dd2 inh: -0.8%

How did COc1ccc2nc(CO[C@H]3CN(Cc4cn(C)c5ccccc45)C[C@H]3F)[nH]c2c1 do in these assays?
Pf Dd2 inh: -30.0%[44.1 µM]

What do the screens show for `O=C(c1ccc(F)cc1)n1nc(-c2ccccc2)nc1NCc1ccc(F)cc1`?
Pf Dd2 inh: -14.5%

How did Cc1ccc2nc(-c3cccs3)c(Nc3ccc4c(c3)OCCO4)n2c1 do in these assays?
Pf Dd2 inh: 15.6%
